Results from PubChem BioAssay (EPA / NIEHS).
Several values for one entry are separate records, joined by “and”; a condition that tells them apart may be missing. Equal entries are not always repeated. A structure can be active in one record and inactive in another. Activity calls are given as the source filed them. The calls were made as follows: active = hit-call score of the fitted dose curve at least 0.9, where 1 is the maximum; inactive = score below 0.9.

Columns and labels:
[1] = BSK_CASM3C_SRB: Viability Assessment in the BioMAP Diversity Plus: CASM3C Assay (AID 2283050); conditions: primary human coronary artery smooth muscle cells;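 also: total protein by SRB staining as cytotoxicity measure in parallel cultures; cells exposed to compound for 24 h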
[2] = read-out: Thrombomodulin, THBD (gene 7056); experiment: BSK_CASM3C_Thrombomodulin: BioMAP Diversity Plus: CASM3C Assay for Thrombomodulin Biomarker Activity (AID 2283051); conditions: primary human coronary artery smooth muscle cells; actives raise or lower the signal;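 also: thrombomodulin protein level measured by ELISA 24 h after dosing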
[3] = read-out: Tissue Factor, F3 (gene 2152); experiment: BSK_CASM3C_TissueFactor: BioMAP Diversity Plus: CASM3C Assay for Tissue Factor Biomarker Activity (AID 2283052); conditions: primary human coronary artery smooth muscle cells; actives raise or lower the signal;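 also: cell surface tissue factor protein level read by ELISA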
[4] = read-out: Interferon-gamma inducible Protein 10 (IP10), CXCL10 (gene 3627); experiment: BSK_hDFCGF_IP10: BioMAP Diversity Plus: hDFCGF Assay for Interferon-gamma inducible Protein 10 (IP10) Biomarker Activity (AID 2283053); conditions: primary human foreskin fibroblasts; actives raise or lower the signal
Summary of the method: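 Chemical-treated human skin fibroblasts (primary) were sampled at 24 h for IP-10 by ELISA. Both increases and decreases relative to DMSO were scored.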

[5] = read-out: Urokinase-type plasminogen activator receptor (uPAR), PLAUR (gene 5329); experiment: BSK_CASM3C_uPAR: BioMAP Diversity Plus: CASM3C Assay for Urokinase-type plasminogen activator receptor (uPAR) Biomarker Activity (AID 2283054); conditions: primary human coronary artery smooth muscle cells; actives raise or lower the signal;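 also: cell-surface uPAR protein level quantified by ELISA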
[6] = read-out: Vascular cell adhesion molecule 1 (VCAM1), VCAM1 (gene 7412); experiment: BSK_CASM3C_VCAM1: BioMAP Diversity Plus: CASM3C Assay for Vascular cell adhesion molecule 1 (VCAM1) Biomarker Activity (AID 2283055); conditions: primary human coronary artery smooth muscle cells; actives raise or lower the signal;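 also: VCAM-1 protein level quantified by ELISA on the cells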
[7] = read-out: Collagen III, COL3A1 (gene 1281); experiment: BSK_hDFCGF_CollagenIII: BioMAP Diversity Plus: hDFCGF Assay for Collagen III Biomarker Activity (AID 2283056); conditions: primary human foreskin fibroblasts; actives raise or lower the signal
Summary of the method: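 Human foreskin primary fibroblasts were exposed to test chemicals for 24 h, after which collagen III was quantified by ELISA. Activity was fitted bidirectionally against DMSO as negative control and baseline.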

[8] = read-out: Epidermal growth factor receptor (EGFR), EGFR (gene 1956); experiment: BSK_hDFCGF_EGFR: BioMAP Diversity Plus: hDFCGF Assay for Epidermal growth factor receptor (EGFR) Biomarker Activity (AID 2283057); conditions: primary human foreskin fibroblasts; actives raise or lower the signal
Summary of the method: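 Cell-based multiplexed assay in primary human foreskin fibroblasts. EGFR is read by ELISA 24 h after treatment and compared with DMSO controls.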

[9] = read-out: Interleukin-8 (IL8), CXCL8 (gene 3576); experiment: BSK_hDFCGF_IL8: BioMAP Diversity Plus: hDFCGF Assay for Interleukin-8 (IL8) Biomarker Activity (AID 2283058); conditions: primary human foreskin fibroblasts; actives raise or lower the signal
Summary of the method: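 hDFCGF human dermal fibroblasts; 24 h chemical exposure; IL-8 by ELISA; bidirectional curve fit vs DMSO baseline; gain or loss of signal scored.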

[10] = BSK_hDFCGF_Proliferation: Cell Proliferation Assessment in the BioMAP Diversity Plus: hDFCGF Assay (AID 2283059); conditions: primary human foreskin fibroblasts;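 also: curves fitted for both rise and fall of signal versus DMSO baseline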
Summary of the method: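 Sub-confluent human foreskin fibroblast cultures receive test chemical […]. Relative cell number is quantified by sulforhodamine B staining (0.1%, after 10% TCA fixation) at 560 nm, with bidirectional fitting referenced to DMSO.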

Measured: AC50

O=C(O)C(F)(OC(F)(F)C(F)(F)C(F)(F)F)C(F)(F)F (centres undefined)
active: [2] 2.48 µM
inactive: [1] | [2] | [3] | [4] | [5] | [6] | [7] | [8] | [9] | [10]

Cc1ccc2c(c1N)C(=O)c1ccccc1C2=O
inactive: [1] | [2] | [3] | [4] | [6] | [8] | [9] | [10]
active: [5] 20 µM | [7] 20 µM

Nc1ccc([N+](=O)[O-])cc1Cl
inactive: [1] | [2] | [3] | [4] | [6] | [7] | [8] | [9] | [10]
active: [5] 0.0567 µM

CCCCC(CC)COC(=O)c1c(Br)c(Br)c(Br)c(Br)c1C(=O)OCC(CC)CCCC (centres undefined)
inactive: [1] | [2] | [3] | [4] | [5] | [6] | [7] | [8] | [9] | [10]

[N-]=[N+]=[N-]
inactive: [1] | [2] | [3] | [4] | [5] | [6] | [7] | [8] | [9] | [10]

COP(N)(=S)OC
inactive: [1] | [2] | [3] | [4] | [5] | [6] | [7] | [8] | [9] | [10]

O=C(O)C(F)(F)OC(F)(F)C(F)(F)OC(F)(F)F
inactive: [1] | [2] | [3] | [4] | [5] | [6] | [7] | [8] | [9] | [10]

ClC(Cl)(Cl)c1ccccc1
inactive: [1] | [2] | [3] | [4] | [5] | [6] | [7] | [8] | [9] | [10]

CC(Cl)(Cl)C(=O)O
active: [10] 0.148 µM
inactive: [1] | [2] | [3] | [4] | [5] | [6] | [7] | [8] | [9]

O=[N+]([O-])c1ccccc1
inactive: [1] | [2] | [3] | [4] | [5] | [6] | [7] | [8] | [9] | [10]

O=C(O)C(F)(F)C(F)(F)C(=O)O
inactive: [1] | [2] | [3] | [4] | [5] | [6] | [7] | [8] | [9] | [10]
active: [4] 17.2 µM | [10] 0.22 µM

CCOP(=S)(S)OCC
active: [10] 12.6 µM
inactive: [1] | [2] | [3] | [4] | [5] | [6] | [7] | [8] | [9]

CC(O)C(F)(F)C(F)(F)F (centres undefined)
active: [2] 3.08 µM
inactive: [1] | [2] | [3] | [4] | [5] | [6] | [7] | [9] | [10]

CC(C)Nc1ccc(Nc2ccccc2)cc1
active: [1] 26.3 µM | [2] 36.6 µM | [3] 13.4 µM | [4] 5.88 µM | [5] 32.9 µM | [6] 27.5 µM | [7] 8.09 µM | [9] 14 µM | [10] 0.464 µM
inactive: [8]

CCOC(=O)c1ccccc1C(=O)OCC
inactive: [1] | [2] | [3] | [4] | [5] | [6] | [7] | [8] | [9] | [10]

CCOP(=S)(OCC)SCSc1ccc(Cl)cc1
active: [3] 16.5 µM | [4] 8.28 µM | [6] 1.6 µM
inactive: [1] | [2] | [5] | [7] | [8] | [9] | [10]

OCC(F)(F)OC(F)(F)C(F)(F)OC(F)(F)C(F)(F)OC(F)(F)CO
inactive: [1] | [2] | [3] | [5] | [6] | [7] | [9]
active: [4] 26.5 µM and 24.2 µM | [7] 14.9 µM | [10] 4.15 µM and 36.9 µM

O=C(O)C(Cl)Cl
inactive: [1] | [2] | [3] | [4] | [5] | [6] | [7] | [8] | [9] | [10]

O=S1(=O)OCC2C(CO1)C1(Cl)C(Cl)=C(Cl)C2(Cl)C1(Cl)Cl (centres undefined)
inactive: [1] | [4] | [6] | [7] | [8] | [9] | [10]
active: [2] 20 µM | [3] 20.9 µM | [5] 30.1 µM

Cc1ccc(N)cc1N
inactive: [1] | [2] | [3] | [4] | [5] | [6] | [7] | [8] | [9] | [10]

FC(F)(F)C(F)(C(F)(F)F)C(F)(F)C(F)(F)CC1CO1 (centres undefined)
inactive: [1] | [2] | [3] | [4] | [5] | [6] | [7] | [8] | [9] | [10]

c1ccc(OP(Oc2ccccc2)Oc2ccccc2)cc1
inactive: [1] | [2] | [3] | [4] | [5] | [6] | [7] | [8] | [9] | [10]

COP(=O)(O)OC
inactive: [1] | [2] | [3] | [4] | [5] | [6] | [7] | [8] | [9] | [10]

OCC(F)(F)OC(F)(F)C(F)(F)OC(F)(F)C(F)(F)OC(F)(F)F
inactive: [2] | [3] | [4] | [5] | [6] | [7] | [9]
active: [1] 32.9 µM and 44.3 µM | [6] 30 µM | [10] 11.6 µM and 15.8 µM

N#Cc1cc([N+](=O)[O-])ccc1N
inactive: [1] | [2] | [3] | [4] | [5] | [6] | [7] | [8] | [9] | [10]

O=C(O)C(F)(F)OC(F)(F)C(F)(F)OC(F)(F)C(=O)O
inactive: [1] | [2] | [3] | [4] | [5] | [6] | [7] | [8] | [9] | [10]

CCCCN(CCCC)SN(C)C(=O)Oc1cccc2c1OC(C)(C)C2
active: [1] 33.7 µM | [2] 29.1 µM | [4] 8.12 µM | [6] 13.4 µM | [7] 5.49 µM | [9] 16.2 µM | [10] 6.34 µM
inactive: [3] | [5] | [8]

O=c1ssc(Cl)c1Cl
active: [1] 3.99 µM | [3] 6.61 µM | [4] 3.7 µM | [5] 6.83 µM | [6] 4.48 µM | [7] 8.15 µM | [9] 13.1 µM | [10] 0.577 µM
inactive: [2]

N#Cc1c(-c2ccc(Cl)cc2)[nH]c(C(F)(F)F)c1Br
inactive: [2] | [8] | [9]
active: [1] 0.865 µM | [3] 0.224 µM | [4] 20 µM | [5] 0.773 µM | [6] 30.1 µM | [7] 0.0161 µM | [10] 0.731 µM

CCC1(c2ccccc2)C(=O)N=C(O)NC1=O (centres undefined)
inactive: [1] | [2] | [3] | [4] | [5] | [6] | [7] | [9] | [10]

CCCCN(CCCC)N=O
inactive: [1] | [2] | [3] | [4] | [5] | [6] | [7] | [8] | [9] | [10]

CC(C)(C)c1ccc(O)cc1
inactive: [1] | [2] | [3] | [4] | [5] | [6] | [7] | [8] | [9] | [10]

O=C(O)C=CC(F)(C(F)(F)F)C(F)(F)F
inactive: [1] | [2] | [3] | [4] | [5] | [6] | [7] | [9] | [10]

c1ccc2c(c1)sc1ccccc12
inactive: [1] | [2] | [3] | [4] | [5] | [6] | [7] | [8] | [9] | [10]

O=C(O)C1C(C(=O)O)C2(Cl)C(Cl)=C(Cl)C1(Cl)C2(Cl)Cl (centres undefined)
inactive: [1] | [2] | [3] | [4] | [5] | [6] | [7] | [8] | [9] | [10]

COC(=O)C(F)(F)C(F)(F)OC(F)(C(F)(F)F)C(F)(F)OC(F)=C(F)F (centres undefined)
active: [4] 5.35 µM and 2.92 µM | [10] 5.81 µM
inactive: [1] | [2] | [3] | [5] | [6] | [7] | [8] | [9] | [10]

O=P(Oc1ccccc1)(Oc1ccccc1)Oc1ccccc1
inactive: [1] | [3] | [4] | [5] | [6] | [9]
active: [2] 29.6 µM | [7] 8.45 µM | [10] 14.2 µM

ClC(Cl)c1ccccc1
inactive: [1] | [2] | [3] | [4] | [5] | [6] | [7] | [9] | [10]

CCCCC(CC)COP(=O)(Oc1ccccc1)Oc1ccccc1 (centres undefined)
active: [1] 20 µM | [4] 4.03 µM | [7] 2.39 µM | [9] 11.9 µM | [10] 6.04 µM
inactive: [2] | [3] | [5] | [6] | [8]

CCCN(CCC)c1c([N+](=O)[O-])cc(C(C)C)cc1[N+](=O)[O-]
inactive: [1] | [3] | [5] | [6] | [9]
active: [2] 20 µM | [4] 20 µM | [7] 9.07 µM | [8] 20 µM | [10] 13.3 µM

OCC(F)(F)OC(F)(F)C(F)(F)OC(F)(F)CO
inactive: [1] | [2] | [3] | [4] | [5] | [6] | [7] | [8] | [9] | [10]
